Our source for the viability values is PubChem BioAssay AID827 (SRMLSC, 2007).

The campaign covered roughly 140,000 compounds. About 1,700 (1.2%) were called active. The sample holds actives, similar compounds and a random draw of the others, so the mix is not that of the screen. Unmarked numbers belong to inactive results.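 Rule for the calls: active = viability at or below a set limit, 4 SD under the median of all tested compounds (cut at about 3.7% in these data); inactive = the rest.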

The experiment in a line: viability loss in PTEN-deleted colon tumor cells – cell-based, HCT116, CellTiter-Glo, primary screen (AID 827).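 Note: PTEN knockout HCT116 line with beta catenin targeted HCT116 as companion control.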 Particulars: HCT116 PTEN-null viability, 60 h, at 10 µM, stronger effect = lower value.
On to `Cc1cccc(NC(=O)CSc2nc3[nH]ncc3c(=O)[nH]2)c1`, for which the viability (commonly a read-out of living cells in per cent, often relative to untreated cells) is 90.2%. The result for `CCOc1cc(N2CCOCC2)c(OCC)cc1NC(=O)COc1cccc2cccnc12` reads 3.59% (active); that for `NC1=NN(c2cccc(C(=O)O)c2)C(=O)C1`, 104%. Consider `COc1ccc(CCC(=O)OCC(=O)Nc2ccc(C)c(S(=O)(=O)N(C)C)c2)cc1`, for which the viability is 96.3%. As to `O=C(/C=C/c1ccc(Cl)cc1Cl)NCc1ccco1`, the viability is 96.5%.

As to `COc1ccc(NS(=O)(=O)c2ccc(NC(=S)NC(=O)/C=C/c3ccc(C)cc3)cc2)nn1`, the viability was 94.4%. For `Cc1[nH]n(-c2cccc(Cl)c2)c(=O)c1/C=N/n1c(C)nc2ccccc2c1=O`, the viability was 89.2%. For the molecule `CC1CCN(c2ccc(C(=O)NCc3ccc4c(c3)OCO4)cc2[N+](=O)[O-])CC1`, the viability is 85.2%. The result for `Cc1[nH]c2ccccc2c1C(=O)COC(=O)C(C)C` reads 112%; that for `COc1ccc(N2C(=O)C(CC(=O)Nc3ccc(F)cc3)N(CCc3cccs3)C2=O)cc1` (configuration not stated), 84.4%; that for `COc1ccc(/C=C2/C(=O)OCc3cc(OC)c(OC)cc32)c(OC)c1`, 71.4%. To `COc1cccc(/C=N\NC(=O)C2=NNC(=O)C2C)c1O` (configuration not stated) belongs 48.4%; to `CC(=O)OC(C)C[N+](C)(C)C` (configuration not stated), 98.9%. On to `CCN(CC)c1ccc(S(=O)(=O)N2CCOCC2)cc1NC(=O)CSc1cccc[n+]1[O-]`, for which the viability is 93.9%. To `COc1ccccc1N1CCN(C(=O)CN(Cc2ccc(Cl)cc2)S(C)(=O)=O)CC1` belongs 68.5%. In the case of `O=[N+]([O-])c1c(NCCO)cc(Sc2nc3ccccc3s2)c2nonc12`, the viability is 1.48% (active). For the molecule `N#C/C(C(=O)N1CCOCC1)=C1/SC(Cc2ccc(F)cc2)C(=O)N1c1ccccc1` (configuration not stated), the viability is 89.2%.

On to `Cc1ccc(C)c2[nH]c(=O)c(CCNC(=O)c3cccs3)cc12`, for which the viability was 85.5%. Regarding `COc1ccccc1N1N=C(c2cccs2)CC1c1ccccc1` (configuration not stated), the viability is 65%. Regarding `COc1ccc(NC(=O)/C(Cl)=C(/Cl)S(=O)Cc2ccc(C)cc2)cn1` (configuration not stated), the viability was 0.92% (active). Take `CSCC[C@H](NC(=O)OC(C)(C)C)C(=O)N/N=C/c1cc2ccc(C)cc2nc1Cl`: the viability is 1.55% (active).

On to `CCc1ccccc1NC(=O)CN(C)C(=O)COc1ccc(C)nc1[N+](=O)[O-]`, for which the viability is 95.3%.

For the molecule `S=C(NCc1ccc(Cl)cc1)NC12CC3CC(CC(C3)C1)C2`, the viability was 2.95% (active). Regarding `CCOc1ccccc1C1CC(c2cccc(NS(C)(=O)=O)c2)=NN1C(=O)c1ccccc1` (configuration not stated), the viability is 84.5%. In the case of `O=C(Nc1ccc2c(c1)OCCO2)c1ccncc1`, the viability is 94.3%.

For the molecule `c1ccc2c(c1)CSc1sccc1C2=C1CCNCC1`, the viability was 4.26%. With `COc1cccc(N(C(=O)C2COc3ccccc3O2)C(C(=O)NC2CCCCC2)c2ccc(O)cc2)c1` (configuration not stated), the viability was 56.8%.

On to `Cc1cccc2cc(CN(Cc3cccs3)C(=S)NCc3ccco3)c(=O)[nH]c12`, for which the viability was 72.6%. Regarding `COc1ccc(/C=C(/NC(=O)c2ccc(C)cc2)c2nc3ccccc3[nH]2)cc1OC`, the viability was 99.4%.

In the case of `CCCC(O)(CCC)C(=O)NN(C(=O)CCl)c1cccc(C)c1`, the viability was 32.7%. Turning to `Cc1cccc(N2CCN(C(=O)c3cnn4c(C(F)F)cc(-c5ccccc5)nc34)CC2)c1C`, the viability is 3.53% (active). Regarding `O=C(/C=C/c1ccc(Cl)cc1Cl)c1cccnc1`, the viability is 0.59% (active).

Regarding `CCn1c(/C=N/NC(=O)c2ccc(OC)cc2)nc2ccccc21`, the viability was 14.3%. To `O=C(CN1C(=O)C2C3CCC(C3)C2C1=O)Oc1ccc2ccccc2c1` (configuration not stated) belongs 86%; to `CN(C)S(=O)(=O)c1cc(NC(=O)CN2C(=O)NC3(CCCc4ccccc43)C2=O)ccc1Cl` (configuration not stated), 59.3%. The result for `CCN(CC)S(=O)(=O)c1ccc(C)c(NC(=O)COc2ccc(Br)cc2Cl)c1` reads 84.6%.

Consider `Cc1ccc(C(CC(=O)O)Nc2nc(N3CCCCC3)nc(N3CCCCC3)n2)cc1` (configuration not stated), for which the viability is 99.5%. `COc1ccc(CC(=O)Nc2ccc(C(=O)NC(C)(C)C)cc2)cc1`: the viability is 92.4%.

For `Clc1cccc(CN2COc3c(cc(Cl)c4cccnc34)C2)c1`, the viability was 3.76% (active). To `CCn1nc(C)c(/C=N/NC(=O)Cc2ccc(Cl)cc2)c1C` belongs 91.7%. For the molecule `Cc1c(C(=O)NCCCc2ccccc2)cccc1[N+](=O)[O-]`, the viability was 44.8%.

For `CCCc1cc(=O)[nH]c(SCC(=O)N2CCN(S(=O)(=O)c3ccc(C)cc3C)CC2)n1`, the viability is 93%. In the case of `COCCCNC(=O)Cn1cc(/C=C(\C#N)C(=O)N2CCN(c3ccccc3)CC2)c2ccccc21`, the viability was 86.2%. Regarding `O=C(CSc1nc2ccc([N+](=O)[O-])cc2[nH]1)c1ccc(Cl)cc1`, the viability is 103%. Take `CCCCCC(=O)NC(=S)NNC(=O)c1ccc([N+](=O)[O-])cc1`: the viability is 37.4%. To `CC(C)CC[n+]1ccn(C2=C([O-])c3ccccc3C(=O)/C2=N\S(=O)(=O)c2ccccc2)c1` belongs 3.35% (active); to `Cc1cc(Cl)ccc1NC(=S)N1CCC(C(N)=O)(N2CCCCC2)CC1`, 88.6%; to `O=C(CC(=O)Nc1ccc(Cl)c(Cl)c1)N/N=C/c1ccc(O)cc1`, 86.7%.

As to `Cc1ccc(C)c(NC(CC(=O)c2ccccc2)C(=O)OCC(=O)c2cccs2)c1` (configuration not stated), the viability is 85%. For the molecule `CCCC(NS(=O)(=O)c1ccc(OC)cc1)C(=O)O` (configuration not stated), the viability was 91.3%. For `O=C(/C(=C/c1cccc(Cl)c1)c1nc2ccccc2[nH]1)c1ccccc1`, the viability is 1.59% (active). On to `CSc1nc(-c2ccccc2)nc(C(Cl)Cl)n1`, for which the viability was 2.06% (active). As for `Cc1nn(C)c(C(=O)NNC(=S)NC2CCCCC2)c1Cl`, the viability was 95.4%.

For `Cc1cc(-c2n[nH]c(=S)n2/N=C/C(Br)=C/c2ccccc2)n[nH]1`, the viability is 1.39% (active).

As to `N#C/C(=C/c1cccc([N+](=O)[O-])c1)c1nnc2n1CCCCC2`, the viability was 30.1%. To `O=C(c1c(Cl)nc2sccn12)N1CCCc2ccccc21` belongs 81.7%; to `Cn1cc([N+](=O)[O-])c(C(=O)Nc2ccc3c(c2)OCCO3)n1`, 3.52% (active); to `O=C1NC(c2ccccc2)CCC1(Cl)Cl` (configuration not stated), 95.3%. To `S=C(NCc1ccc(Cl)cc1)NC1CCCCC1` belongs 77.6%. As for `C=CCNC(=O)COC(=O)c1ccccc1C(=O)N(C)C1CCCCC1`, the viability was 92.8%. With `O=C(NCCc1ccccn1)c1cc(-c2ccc(Cl)cc2)nc2ccccc12`, the viability is 98.1%. Turning to `CCCCc1nc(NCc2ccccc2)c(C#N)c2c1CCCC2`, the viability was 82.1%. Turning to `CCOc1ccc(C(=O)NC(=S)Nc2ccc(NC(=O)C(C)C)cc2)cc1[N+](=O)[O-]`, the viability was 87.9%. To `CC(CC(=O)Nc1cc(C(F)(F)F)ccc1Cl)c1ccccc1` (configuration not stated) belongs 51.3%. Regarding `COc1ccccc1/C=N\Nc1cc(C)nc(-n2nc(C)cc2C)n1`, the viability was 2.6% (active). In the case of `COC(=O)N/N=C/c1ccc(-c2ccc(Cl)c(Cl)c2)o1`, the viability is 68.4%. Consider `CC(C)n1c(C(O)c2ccccc2)nc2ccccc21` (configuration not stated), for which the viability was 101%. The result for `CCOC(=O)/C(N=Nc1cc(C(=O)O)cc(C(=O)O)c1)=C(\O)CCl` reads 101%; that for `Cc1ccc(-n2nc(C)c(/C=N/NC(=O)c3cccs3)c2Cl)cc1`, 55.5%.

For the molecule `COc1ccc2nc(NC(=O)[C@@H]3CCCN3C(=O)c3cccs3)sc2c1`, the viability was 85.2%.

Take `COc1cc(NS(=O)(=O)c2ccccc2)ccc1-n1nc(C)cc1C`: the viability is 94.5%. Take `Cc1ccc(-n2[nH]c(C)c(/C=N/NC(=O)c3cccc([N+](=O)[O-])c3)c2=O)cc1C`: the viability is 2.5% (active). To `O=C(Nc1ccc2c(c1)OCO2)c1ccc(N2C(=O)c3ccccc3C2=O)cc1` belongs 93.1%; to `CC(=O)NC1=NN(C(C)=O)C(C)(CCS(=O)(=O)c2ccc(Cl)c(Cl)c2)S1` (configuration not stated), 94.7%. As for `O=C(COC(=O)/C(=C/c1cccs1)c1cccs1)NCc1ccccc1Cl`, the viability was 91.8%.

As for `CCCNC(=O)OC[C@H]1O[C@H](CCO/N=C/[C@@H](NS(=O)(=O)c2ccc(C)cc2)[C@H](C)/C=C/CC(=O)OC)C=C[C@@H]1Oc1ccc(OC)cc1`, the viability is 0.23% (active). Consider `COc1ccc(C/C(C)=N/NC(=O)c2cc(C)oc2C)cc1`, for which the viability is 98.5%. As for `CCCCc1nc(NCCN)c(C#N)c2c1CSC(C)(C)C2`, the viability was 2.15% (active). As to `Cc1ccc(C(=O)/C=C/Nc2ccc(S(=O)(=O)Nc3onc(C)c3C)cc2)cc1`, the viability is 92.7%. For the molecule `Cc1cc(C)c2c(n1)sc1c(=O)n(-c3ccccc3)c(=O)[nH]c12`, the viability is 97.1%. The result for `O=C(NCCOCc1ccc(Cl)cc1)c1ncn[nH]1` reads 101%; that for `O=C(Cn1cnc2ccccc21)N/N=C/c1ccco1`, 97.9%; that for `O=C(Nc1ccc2c(c1)OCCO2)c1cnccn1`, 97.3%. With `CCOC(=O)C1=C(C)N=c2s/c(=C\C(=O)OC)c(=O)n2C1c1ccc(OC)cc1` (configuration not stated), the viability is 95.2%. On to `N=C1C(=O)OCC1c1ccccc1NC(=O)CN1CCCCC1` (configuration not stated), for which the viability was 83.9%. Take `COc1ccc(Nc2cc(C)nc(-n3nc(C)cc3C)n2)cc1`: the viability was 18.6%. Consider `COc1ccccc1N1CCN(Cc2nnnn2CCc2ccccc2)CC1`, for which the viability was 104%.

With `CCOC(=O)C1=C(C)Nc2nc3ccccc3n2C1c1cccs1` (configuration not stated), the viability is 90.1%. In the case of `O=C(Cc1ccccc1)NNS(=O)(=O)c1ccc([N+](=O)[O-])cc1`, the viability is 101%. `O=C(CN1CCN(S(=O)(=O)c2ccc(Br)cc2)CC1)Nc1ccccc1C(=O)c1ccccc1`: the viability is 64.5%. For `Cc1ccc(-c2nn(-c3ccccc3)cc2C(=O)Nc2cccc(S(=O)(=O)N3CCOCC3)c2)cc1`, the viability is 89.5%.

Take `CCCSc1nc2[nH]ncc2c(=O)[nH]1`: the viability was 90.6%.
